Test results taken from PubChem BioAssay AID1159580 (chemical genetic matrix, 2015).
Where “and” joins values, the source holds several entries; their conditions need not be identical. Equal values may be shown once. The campaign covered roughly 5,500 compounds. About 2,000 (36%) were called active. Inconclusive results (about 18%) are left out. Rule as the data show it: active = normalized growth mostly below about 0.91 (no sharp cut-off); inconclusive = no clear call, values can overlap the other calls; inactive = mostly above about 0.92. This is one part of the list.

Experiment: chemical genetic growth profiling, strain panel (AID 1159580);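 also: tested at 20 µM; growth read once vehicle control cultures reached saturation at 30 °C; 1 = growth at the plate median or of vehicle wells; lower values mean less growth of the strain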
Settings: growth OD

Measured: normalized growth

C/C1=C\CCC(=O)C2CC(C)(C)C2CC1 (stereo unspecified)
inactive: S. cerevisiae deletion strains, locus YBR021W, strain FUR4, active compounds read low 0.997 | S. cerevisiae deletion strains, locus YBR229C, strain ROT2, active compounds read low 1.02 | S. cerevisiae deletion strains, locus YCL029C, strain bik1, active compounds read low 1.03 | S. cerevisiae deletion strains, locus YDL035C, strain GPR1, active compounds read low 0.999 | S. cerevisiae deletion strains, locus YDL074C, strain BRE1, active compounds read low 1.02 | S. cerevisiae deletion strains, locus YDL101C, strain DUN1, active compounds read low 1.03 | S. cerevisiae deletion strains, locus YDL134C, strain PPH21, active compounds read low 1.04 | S. cerevisiae deletion strains, locus YDL185W, strain tfp1, active compounds read low 1.03 | S. cerevisiae deletion strains, locus YDL192W, strain arf1, active compounds read low 1.01 | S. cerevisiae deletion strains, locus YDR101C, strain arx1, active compounds read low 1 | S. cerevisiae deletion strains, locus YDR162C, strain NBP2, active compounds read low 1.03 | S. cerevisiae deletion strains, locus YDR318W, strain mcm21, active compounds read low 1.03 | S. cerevisiae deletion strains, locus YDR388W, active compounds read low 1.03 | S. cerevisiae deletion strains, locus YDR502C, strain sam2, active compounds read low 1.03 | S. cerevisiae deletion strains, locus YEL061C, strain CIN8, active compounds read low 1.02 | S. cerevisiae deletion strains, locus YER110C, active compounds read low 1.04 | S. cerevisiae deletion strains, locus YER155C, strain BEM2, active compounds read low 1.01 | S. cerevisiae deletion strains, locus YER167W, strain BCK2, active compounds read low 1.01 | S. cerevisiae deletion strains, locus YGL078C, strain dbp3, active compounds read low 1.02 | S. cerevisiae deletion strains, locus YGL086W, strain mad1, active compounds read low 1.02 | S. cerevisiae deletion strains, locus YGL248W, strain PDE1, active compounds read low 1.03 | S. cerevisiae deletion strains, locus YGR135W, strain pre9, active compounds read low 1.07 | S. cerevisiae deletion strains, locus YGR252W, strain gcn5, active compounds read low 1 | S. cerevisiae deletion strains, locus YHR030C, strain SLT2, active compounds read low 1.02 and 1.01 | S. cerevisiae deletion strains, locus YHR079C, strain IRE1 (second series), active compounds read low 1.02 | S. cerevisiae deletion strains, locus YHR079C, strain IRE1, active compounds read low 1.01 | S. cerevisiae deletion strains, locus YHR094C, strain hxt1, active compounds read low 1.02 | S. cerevisiae deletion strains, locus YHR129C, strain ARP1, active compounds read low 1.01 | S. cerevisiae deletion strains, locus YHR200W, strain rpn10, active compounds read low 1.03 | S. cerevisiae deletion strains, locus YIL066C, strain RNR3, active compounds read low 1.02 | S. cerevisiae deletion strains, locus YIL073C, strain SPO22, active compounds read low 1.08 | S. cerevisiae deletion strains, locus YIL125W, strain kgd1, active compounds read low 1.02 | S. cerevisiae deletion strains, locus YIR030C, strain dcg1, active compounds read low 1.02 | S. cerevisiae deletion strains, locus YJL095W, strain BCK1, active compounds read low 1.07 and 1.02 | S. cerevisiae deletion strains, locus YJL134W, strain LCB3, active compounds read low 1.02 | S. cerevisiae deletion strains, locus YJL168C, strain set2, active compounds read low 1.02 | S. cerevisiae deletion strains, locus YJL187C, strain SWE1 (second series), active compounds read low 1.04 | S. cerevisiae deletion strains, locus YJR043C, strain POL32, active compounds read low 1.01 | S. cerevisiae deletion strains, locus YJR066W, strain TOR1, active compounds read low 0.954 | S. cerevisiae deletion strains, locus YKL009W, strain mrt4, active compounds read low 0.982 | S. cerevisiae deletion strains, locus YKL068W, active compounds read low 1.02 | S. cerevisiae deletion strains, locus YKL085W, strain MDH1 (second series), active compounds read low 1.01 | S. cerevisiae deletion strains, locus YKL085W, strain MDH1, active compounds read low 1.01 | S. cerevisiae deletion strains, locus YKL190W, strain CNB1, active compounds read low 1.01 | S. cerevisiae deletion strains, locus YKR001C, strain vps1, active compounds read low 1.04 | S. cerevisiae deletion strains, locus YLR039C, strain RIC1, active compounds read low 1.09 | S. cerevisiae deletion strains, locus YLR058C, strain SHM2, active compounds read low 1.02 | S. cerevisiae deletion strains, locus YLR102C, strain apc9, active compounds read low 1.02 | S. cerevisiae deletion strains, locus YLR113W, strain HOG1, active compounds read low 1.03 | S. cerevisiae deletion strains, locus YLR262C, strain YPT6, active compounds read low 1.1 | S. cerevisiae deletion strains, locus YLR268W, strain sec22, active compounds read low 1.01 | S. cerevisiae deletion strains, locus YLR342W, strain FKS1 (second series), active compounds read low 1.03 | S. cerevisiae deletion strains, locus YLR371W, strain rom2, active compounds read low 1.04 | S. cerevisiae deletion strains, locus YLR418C, strain cdc73, active compounds read low 1.04 | S. cerevisiae deletion strains, locus YML016C, strain PPZ1, active compounds read low 1.03 | S. cerevisiae deletion strains, locus YML032C, strain rad52, active compounds read low 1.02 | S. cerevisiae deletion strains, locus YML124C, strain tub3, active compounds read low 1.02 | S. cerevisiae deletion strains, locus YMR078C, strain ctf18, active compounds read low 1.02 | S. cerevisiae deletion strains, locus YMR223W, strain ubp8, active compounds read low 1.01 | S. cerevisiae deletion strains, locus YMR307W, strain GAS1, active compounds read low 1.09 | S. cerevisiae deletion strains, locus YNL067W, strain RPL9B, active compounds read low 1.03 | S. cerevisiae deletion strains, locus YNL183C, strain NPR1, active compounds read low 0.954 | S. cerevisiae deletion strains, locus YNL233W, strain BNI4, active compounds read low 1.05 | S. cerevisiae deletion strains, locus YNL250W, strain rad50, active compounds read low 1.07 | S. cerevisiae deletion strains, locus YNL271C, strain bni1, active compounds read low 1.02 | S. cerevisiae deletion strains, locus YNL298W, strain CLA4, active compounds read low 1.01 | S. cerevisiae deletion strains, locus YNL307C, strain MCK1, active compounds read low 1.03 | S. cerevisiae deletion strains, locus YNR052C, strain pop2, active compounds read low 1.04 | S. cerevisiae deletion strains, locus YOL006C, strain TOP1, active compounds read low 1.1 | S. cerevisiae deletion strains, locus YOL012C, strain htz1 1.02 | S. cerevisiae deletion strains, locus YOL147C, strain pex11, active compounds read low 1.01 | S. cerevisiae deletion strains, locus YOR061W, strain CKA2, active compounds read low 1.02 | S. cerevisiae deletion strains, locus YOR069W, strain VPS5, active compounds read low 1.02 | S. cerevisiae deletion strains, locus YOR136W, strain idh2, active compounds read low 1.02 | S. cerevisiae deletion strains, locus YOR144C, strain elg1, active compounds read low 1.02 | S. cerevisiae deletion strains, locus YOR184W, strain ser1, active compounds read low 1 | S. cerevisiae deletion strains, locus YOR231W, strain MKK1, active compounds read low 1 | S. cerevisiae deletion strains, locus YOR316C, strain cot1, active compounds read low 1.03 | S. cerevisiae deletion strains, locus YPL055C, strain LGE1, active compounds read low 1.05 | S. cerevisiae deletion strains, locus YPL256C, strain CLN2, active compounds read low 0.999 | S. cerevisiae deletion strains, locus YPR119W, strain clb2, active compounds read low 1.02 | S. cerevisiae deletion strains, locus YPR141C, strain kar3, active compounds read low 1.03 | S. cerevisiae deletion strains, locus YPR163C, strain tif3, active compounds read low 1.02 | S. cerevisiae deletion strains, locus YPR167C, strain met16, active compounds read low 1.02 | S. cerevisiae deletion strains, strain wtn01, active compounds read low 1.02 | S. cerevisiae strains, strain wild type, active compounds read low 1.03
